Drawing on PubChem BioAssay (EPA / NIEHS), this text covers outcome and AC50 for six compounds.

SMILES strings stand for the structures. Active and inactive are the calls of the source. The calls were made as follows: active = hit-call score of the fitted dose curve at least 0.9, where 1 is the maximum; inactive = score below 0.9.

Read-out in test [1]: Interleukin-6 (IL6), IL6 (gene 3569)
Put plainly: BSK_CASM3C_IL6: BioMAP Diversity Plus: CASM3C Assay for Interleukin-6 (IL6) Biomarker Activity for (AID 2283040). Particulars: primary human coronary artery smooth muscle cells; actives raise or lower the signal.

Read-out in test [2]: Tissue plasminogen activator (tPA), PLAT (gene 5327)
The test can be described thus: BSK_BE3C_tPA: BioMAP Diversity Plus: BE3C Assay for Tissue plasminogen activator (tPA) Biomarker Activity (AID 2283041).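 Also: tPA level quantified by ELISA one day after compound addition.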 The settings on record: primary human bronchial epithelial cells; actives raise or lower the signal. The method, boiled down:
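Using human lung primary bronchial epithelial cells, tPA was measured by ELISA 24 h after dosing; data fitted relative to DMSO.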

Read-out in test [3]: Interleukin-8 (IL8), CXCL8 (gene 3576)
Put plainly: BSK_CASM3C_IL8: BioMAP Diversity Plus: CASM3C Assay for Interleukin-8 (IL8) Biomarker Activity (AID 2283042).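 Also: IL-8 protein level quantified by ELISA.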 The settings on record: primary human coronary artery smooth muscle cells; actives raise or lower the signal.

Read-out in test [4]: Human Leukocyte Antigen - DR isotype (HLADR), HLA-DRA (gene 3122)
The test can be described thus: BSK_CASM3C_HLADR: BioMAP Diversity Plus: CASM3C Assay for Human Leukocyte Antigen - DR isotype (HLADR) Biomarker Activity (AID 2283043).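 Also: cell-surface HLA-DR protein level quantified by ELISA.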 The settings on record: primary human coronary artery smooth muscle cells; actives raise or lower the signal.

Read-out in test [5]: Macrophage colony-stimulating factor (MCSF), CSF1 (gene 1435)
Put plainly: BSK_CASM3C_MCSF: BioMAP Diversity Plus: CASM3C Assay for Macrophage colony-stimulating factor (MCSF) Biomarker Activity (AID 2283044).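 Also: M-CSF protein amount quantified by ELISA after 24 h exposure.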 Particulars: primary human coronary artery smooth muscle cells; actives raise or lower the signal.

Read-out in test [6]: Low-density lipoprotein receptor (LDLR), LDLR (gene 3949)
Put plainly: BSK_CASM3C_LDLR: BioMAP Diversity Plus: CASM3C Assay for Low-density lipoprotein receptor (LDLR) Biomarker Activity (AID 2283045).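 Also: LDLR protein level on the cell surface quantified by ELISA.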 Particulars: primary human coronary artery smooth muscle cells; actives raise or lower the signal.

Read-out in test [7]: Monocyte Chemoattractant Protein-1 (MCP1), CCL2 (gene 6347)
The test can be described thus: BSK_CASM3C_MCP1: BioMAP Diversity Plus: CASM3C Assay for Monocyte Chemoattractant Protein-1 (MCP1) Biomarker Activity (AID 2283046).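 Also: MCP-1 level quantified by ELISA 24 h after dosing.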 The settings on record: primary human coronary artery smooth muscle cells; actives raise or lower the signal.

Test [8] can be described thus: BSK_CASM3C_Proliferation: Cell Proliferation Assessment in the BioMAP Diversity Plus: CASM3C Assay (AID 2283047).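 Also: sulforhodamine B total protein stain as relative cell number at 560 nm; sub-confluent cells exposed 48 h before staining; fitted both ways against DMSO so gain or loss of cell number.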 The settings on record: primary human coronary artery smooth muscle cells.
Read-out in test [9]: Monokine induced gamma interferon (MIG), CXCL9 (gene 4283)
Put plainly: BSK_CASM3C_MIG: BioMAP Diversity Plus: CASM3C Assay for Monokine induced gamma interferon (MIG) Biomarker Activity (AID 2283048).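 Also: MIG protein level measured by ELISA.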 Particulars: primary human coronary artery smooth muscle cells; actives raise or lower the signal.

Read-out in test [10]: serum amyloid A (SAA), SAA1 (gene 6288)
Put plainly: BSK_CASM3C_SAA: BioMAP Diversity Plus: CASM3C Assay for serum amyloid A (SAA) Biomarker Activity (AID 2283049).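 Also: SAA protein level quantified by ELISA.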 The settings on record: primary human coronary artery smooth muscle cells; actives raise or lower the signal.

A short description of test [11]: BSK_CASM3C_SRB: Viability Assessment in the BioMAP Diversity Plus: CASM3C Assay (AID 2283050).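 Also: total protein by SRB staining as cytotoxicity measure in parallel cultures; cells exposed to compound for 24 h.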 Particulars: primary human coronary artery smooth muscle cells.
Read-out in test [12]: Thrombomodulin, THBD (gene 7056)
Put plainly: BSK_CASM3C_Thrombomodulin: BioMAP Diversity Plus: CASM3C Assay for Thrombomodulin Biomarker Activity (AID 2283051).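 Also: thrombomodulin protein level measured by ELISA 24 h after dosing.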 The settings on record: primary human coronary artery smooth muscle cells; actives raise or lower the signal.

Read-out in test [13]: Tissue Factor, F3 (gene 2152)
Put plainly: BSK_CASM3C_TissueFactor: BioMAP Diversity Plus: CASM3C Assay for Tissue Factor Biomarker Activity (AID 2283052).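 Also: cell surface tissue factor protein level read by ELISA.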 Particulars: primary human coronary artery smooth muscle cells; actives raise or lower the signal.

Read-out in test [14]: Interferon-gamma inducible Protein 10 (IP10), CXCL10 (gene 3627)
The test can be described thus: BSK_hDFCGF_IP10: BioMAP Diversity Plus: hDFCGF Assay for Interferon-gamma inducible Protein 10 (IP10) Biomarker Activity (AID 2283053). The settings on record: primary human foreskin fibroblasts; actives raise or lower the signal. Put shortly: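 Chemical-treated human skin fibroblasts (primary) were sampled at 24 h for IP-10 by ELISA. Both increases and decreases relative to DMSO were scored.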

Read-out in test [15]: Urokinase-type plasminogen activator receptor (uPAR), PLAUR (gene 5329)
Put plainly: BSK_CASM3C_uPAR: BioMAP Diversity Plus: CASM3C Assay for Urokinase-type plasminogen activator receptor (uPAR) Biomarker Activity (AID 2283054).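 Also: cell-surface uPAR protein level quantified by ELISA.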 Particulars: primary human coronary artery smooth muscle cells; actives raise or lower the signal.

Read-out in test [16]: Vascular cell adhesion molecule 1 (VCAM1), VCAM1 (gene 7412)
The test can be described thus: BSK_CASM3C_VCAM1: BioMAP Diversity Plus: CASM3C Assay for Vascular cell adhesion molecule 1 (VCAM1) Biomarker Activity (AID 2283055).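 Also: VCAM-1 protein level quantified by ELISA on the cells.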 Particulars: primary human coronary artery smooth muscle cells; actives raise or lower the signal.

Read-out in test [17]: Collagen III, COL3A1 (gene 1281)
The test can be described thus: BSK_hDFCGF_CollagenIII: BioMAP Diversity Plus: hDFCGF Assay for Collagen III Biomarker Activity (AID 2283056). Particulars: primary human foreskin fibroblasts; actives raise or lower the signal. The method, boiled down:
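Cells: human foreskin fibroblasts, primary. Dosing followed by 24 h incubation, then ELISA for collagen III. Both increases and decreases scored relative to DMSO.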

Read-out in test [18]: Epidermal growth factor receptor (EGFR), EGFR (gene 1956)
Put plainly: BSK_hDFCGF_EGFR: BioMAP Diversity Plus: hDFCGF Assay for Epidermal growth factor receptor (EGFR) Biomarker Activity (AID 2283057). Particulars: primary human foreskin fibroblasts; actives raise or lower the signal. Put shortly: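 Cell-based multiplexed assay in primary human foreskin fibroblasts. EGFR is read by ELISA 24 h after treatment and compared with DMSO controls.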

Read-out in test [19]: Interleukin-8 (IL8), CXCL8 (gene 3576)
The test can be described thus: BSK_hDFCGF_IL8: BioMAP Diversity Plus: hDFCGF Assay for Interleukin-8 (IL8) Biomarker Activity (AID 2283058). The settings on record: primary human foreskin fibroblasts; actives raise or lower the signal. The method, boiled down: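 IL-8 levels from compound-treated primary human fibroblasts were read by ELISA at 24 h, with DMSO serving as baseline for bidirectional fitting.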

Test [20] is described as follows: BSK_hDFCGF_Proliferation: Cell Proliferation Assessment in the BioMAP Diversity Plus: hDFCGF Assay (AID 2283059).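 Also: curves fitted for both rise and fall of signal versus DMSO baseline.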 Particulars: primary human foreskin fibroblasts. The method, boiled down:
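Total protein read at 560 nm after 0.1% SRB staining of TCA-fixed human skin fibroblasts, […]. Activity is fitted in both directions relative to DMSO as baseline.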

In the case of `O=C(CC(=O)C(F)(F)C(F)(F)F)C(F)(F)F`, the result in test [1], in test [2], in test [3], in test [4], in test [5] and in [6] was inactive. Besides, the outcome in test [7], in test [8], in test [9], in test [10], in [11] and in test [12] was inactive. Moreover, the result in test [13], in [14], in test [15], in test [16], in [17] and in test [18] was inactive. Also, the outcome in test [19] and in test [20] was inactive.
With `FC(F)(F)C(F)(F)C(F)(F)CI`, the result in test [1], in [2], in [3], in test [4], in test [5] and in [6] was inactive. Moreover, the result in test [7], in test [8], in test [9], in [10], in test [11] and in test [12] was inactive. The outcome in [13], in test [14], in [15], in test [16], in [17] and in test [18] was inactive. Besides, the outcome in test [19] and in test [20] was inactive.
By AC50 is commonly meant the concentration at which the activity in the assay is half-maximal. In the case of `Oc1ccc(Nc2ccccc2)cc1`, the result in test [1], in test [2], in [3], in test [5], in test [7] and in [9] was inactive. Besides, the result in test [10], in test [11], in [14], in test [15], in [16] and in test [17] was inactive. In addition, the outcome in test [18] and in test [19] was inactive. Also, the concentration at half-maximal activity (AC50) was 2.54 µM (active) in test [4]; 2.43 µM (active) in test [6]; 30.1 µM (active) in test [8]; 5.45 µM (active) in test [12]; 11 µM (active) in test [13]; 26.5 µM (active) in test [20].
In the case of `CCN(CC)c1ccc2c(C)cc(=O)oc2c1`, the outcome in [1], in [2], in test [3], in test [4], in [5] and in test [7] was inactive. Moreover, the outcome in test [8], in test [9], in test [10], in test [11], in [12] and in test [13] was inactive. Also, the result in test [14], in test [15], in [16], in test [17], in [18] and in [19] was inactive. The results for the AC50 in test [6] and in test [20] were 31.3 µM (active) and 24 µM (active), respectively.
For the compound `O=C(O)C(F)(F)C(F)(F)C(F)(F)C(F)(F)F`, the outcome in test [1], in test [2], in [3], in test [4], in [5] and in [6] was inactive. The result in [7], in test [8], in [9], in test [10], in test [11] and in test [12] was inactive. Further, the outcome in test [13], in test [14], in test [15], in test [16], in test [17] and in test [18] was inactive. For the same compound, the result in test [19] and in test [20] was inactive.
For `FC(F)(F)C(F)(F)C(F)(F)C(F)(F)C(F)(F)C(F)(F)C(F)(F)Br`, the outcome in test [1], in [2], in test [3], in test [4], in test [5] and in test [6] was inactive. Further, the outcome in [7], in test [8], in test [9], in test [10], in test [11] and in test [12] was inactive. For the same compound, the result in test [13], in test [14], in [15], in [16], in test [17] and in [18] was inactive. Further, the result in test [19] and in test [20] was inactive.
